Screening results (PubChem)
TIM10 inh = growth inhibitors of isogenic TIM10 control yeast, primary screen, counter-screen for tim10-1 yeast inhibitor project, luminescence, uHTS; S. cerevisiae TIM10 strain growth, BacTiter-Glo luminescence, 24 h; inhibition, % at 10 µM; hit rate 1.4% among 330,000; AID 463195, 2010;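 active = inhibition of 40% or more at the single tested concentration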;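 also: wild-type TIM10 isogenic control strain grown at permissive 25 °C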
SKKanGAS inh = S. pyogenes SKKanGAS growth inhibitors in kanamycin, primary screen, streptokinase expression inhibitor project, SKKanGAS strain, BacTiter-Glo luminescence. hit rate 1.3% among 300,000. 6 h. inhibition, % at 7.5 µM;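 active = mean replicate score, as percent of positive control median, at least 50; inconclusive = mean below 50 but one replicate at or above 50; inactive = mean and every replicate below 50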;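 also: strain carries kanamycin resistance gene driven by streptokinase promoter and grows in 40 µg/ml kanamycin; loss of luminescence reflects streptokinase promoter inhibition or plain growth inhibition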
NALP1 yeast inh = NALP1 inflammasome inhibitors in reconstituted yeast, colorimetric, S. cerevisiae, triplicate retest. S. cerevisiae NALP1/ASC/caspase-1 growth, X-gal OD620, 72 h. inhibition, % at 10 µM. hit rate 0.61% among 280,000. AID 2071, 2009; in the data active = inhibition mostly above about 24%, no sharp cut-off; inactive = mostly below about 32%
PfHsp90 yeast 2 = growth inhibition of PfHsp90-expressing yeast, primary screen, antimalarial PfHsp90 inhibitor project, S. cerevisiae, BacTiter-Glo luminescence, single point, set 2; BacTiter-Glo ATP, 48 h; yeast lacking PDR1 and PDR3 efflux regulators; inhibition, % at 9.4 µM; hit rate 0.32% among 310,000; AID 504621, 2011;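 active = every replicate shows inhibition above about 80%, whatever the replicate mean, limit read from the data; inconclusive = mean inhibition reaches the set limit but some replicate falls short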
tim23-1 inh = growth inhibitors of tim23-1 mutant yeast, primary screen, luminescence, uHTS. S. cerevisiae tim23-1 growth, BacTiter-Glo luminescence, 24 h. inhibition, % at 20 µM. hit rate 1.3% among 330,000;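 active = growth inhibition of the mutant yeast at or above 50%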;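 also: temperature-sensitive mutant grown at 25 °C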
tim10-1 inh = growth inhibitors of tim10-1 mutant yeast, primary screen, luminescence, uHTS; AID 463190, 2010; hit rate 2.2% among 330,000; inhibition, % at 20 µM; S. cerevisiae tim10-1 ts strain growth, BacTiter-Glo, 24 h;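 active = inhibition of at least 40%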;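 also: mutant grown at 25 °C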
Each line names hits and unclear results; the compound was inactive in the other large screens. In the library only some 4.8% were active in any assay of this set; here they are far more common.

O=S(=O)(Nc1nccs1)c1ccc(F)cc1	NALP1 yeast inh 27
Cc1cc(C)n2cc(CSc3ncccc3C(=O)O)nc2n1	none
CCCCN(CCCC)c1cc(C)nc(-c2ccccc2O)n1	SKKanGAS inh 53.9
CN1CCN(Cc2nc3ccccc3c(=O)n2Cc2nc(-c3ccc4ccccc4c3)cs2)CC1	none (no result: TIM10 inh, tim23-1 inh, tim10-1 inh)
COc1ccc(/C=C/C(=O)NC(=S)NNC(=O)c2cc(OC)c(OC)c(OC)c2)cc1	SKKanGAS inh 101.2 (no result: NALP1 yeast inh)
N#C/C(=N\Nc1ccc(S(=O)(=O)N2CCOCC2)cc1)C(N)=S	SKKanGAS inh 65
O=C(CCC(=O)Nc1ccc(F)cc1)N/N=C/c1ccncc1	none
COc1ccc(S(=O)(=O)N2CCC(C(=O)Nc3nnc(CCN4CCCCC4)s3)CC2)cc1	none (no result: SKKanGAS inh)
COc1ccc(N=C2S/C(=C\c3ccc(OC(C)C(=O)O)c(OC)c3)C(=O)N2CCc2c[nH]c3ccccc23)cc1 (stereo not drawn)	SKKanGAS inh inconclusive
COc1cc(OC)cc(C(=O)N2CCN(S(=O)(=O)c3ccc(Cl)s3)CC2)c1	none (no result: SKKanGAS inh, NALP1 yeast inh)
Cc1ccc(S(=O)(=O)/N=c2\ccc(Cl)cn2C(F)F)cc1	NALP1 yeast inh 38
COc1ccc(S(=O)(=O)N(C)C)cc1NC(=O)CCCSc1ccccc1	none
O=C(N/N=C/c1cccc(F)c1)c1c(O)c2ccccc2[nH]c1=O	SKKanGAS inh 92.0 (no result: TIM10 inh, tim23-1 inh, tim10-1 inh)
CCN(CC)c1ccc(/C=N/NC(=O)CNC(=O)C2COc3ccccc3O2)c(O)c1 (stereo not drawn)	SKKanGAS inh 58.5 (no result: PfHsp90 yeast 2)
COc1ccc2sc(N(CCCN(C)C)C(=O)c3ccc(S(=O)(=O)N4CCc5ccccc5C4)cc3)nc2c1	none (no result: NALP1 yeast inh)
Cc1ccc(NC(=S)NCC23C=CC(O2)C2C(=O)N(c4ccc(C)cc4)C(=O)C23)cc1 (stereo not drawn)	PfHsp90 yeast 2 107
CCOC(=O)Cc1c(C)nc2c(-c3ccc(OC)cc3)c(C)nn2c1C	NALP1 yeast inh 42.8
CCOC(=O)c1cnc2ccccc2c1NCCO	none
N/C(=N\OC(=O)CC1CCCCC1)c1ccc(Br)cc1	none
O=c1cc(O)c2sc3nc(-c4cccnc4)cc(C(F)(F)F)c3c2[nH]1	none
COc1ccc(C2=NN(C(=O)c3cccs3)C(c3ccccc3O)C2)cc1 (stereo not drawn)	none
Cc1cccc(NC(=S)NCC23C=CC(O2)C2C(=O)N(c4ccc(Cl)cc4)C(=O)C23)c1 (stereo not drawn)	PfHsp90 yeast 2 107
Cc1nc2c(C(=O)NCCC(C)C)c[nH]n2c(=O)c1Cc1ccccc1F	SKKanGAS inh 93
CCN1CCN(Cc2ccc(NC(=O)c3cc(NC(=O)C(=O)c4c[nH]c5ccccc45)cc(OC)c3)cc2C(F)(F)F)CC1	SKKanGAS inh 99 (no result: NALP1 yeast inh)
COc1ccc(-c2[nH]c(-c3ccc(C(=O)O)cc3)nc2-c2ccccc2)cc1	none
Nc1ccc(C2=Nc3cccc4cccc(c34)N2)cc1	none (no result: TIM10 inh, tim23-1 inh, tim10-1 inh)
CCOC(=O)C1CCCN(C(=O)c2sc3nc(-c4ccccc4)cn3c2C)C1 (stereo not drawn)	none
CCCCOc1ccc(OCCSc2nc3ccccc3n2CC(=O)O)cc1	none
CCOc1cc(/C=N/Nc2cc(C)nc(-n3nc(C)cc3C)n2)ccc1O	SKKanGAS inh 66
COc1ccccc1NCC(=O)N/N=C/c1c(O)ccc2ccccc12	none
COc1ccc(OC)c(NC(=O)Nc2c(O)ccc3ccccc23)c1	none (no result: NALP1 yeast inh)
Oc1ccc(Nc2nc(-c3ccc4ccccc4c3)cs2)cc1	SKKanGAS inh 53
CC(C)C(C(=O)Nc1nccs1)N1C(=O)c2ccccc2C1=O (stereo not drawn)	NALP1 yeast inh 28
O=C(Cc1ccccc1)Nc1ccc2oc(=O)ccc2c1	NALP1 yeast inh 36
CSc1nc(N2CCOCC2)cc(N2CCOCC2)n1	none
CC(=O)Nc1ccc(C#Cc2ccc(NC(C)=O)cc2)cc1	SKKanGAS inh 84
O=C(CN1C(=O)c2ccccc2S1(=O)=O)Nc1cccc(S(=O)(=O)N2CCCCC2)c1	none (no result: SKKanGAS inh, NALP1 yeast inh)
O=C(c1ccc(N2CCOCC2)cc1[N+](=O)[O-])N1CCOCC1	NALP1 yeast inh 34
O=C(COc1ccc(Cl)cc1)Nc1nnc(-c2ccc3c(c2)CCCC3)o1	SKKanGAS inh 97
CCOc1ccc(NS(=O)(=O)c2cc(NC(=O)c3ccc(C)cc3)ccc2Cl)cc1	SKKanGAS inh 60 (no result: NALP1 yeast inh)
CC(NC(=O)NNC(N)=S)(C(F)(F)F)C(F)(F)F	none
Cc1ccc(-c2cc(N)n(-c3ccc(F)cc3)n2)cc1	NALP1 yeast inh 29 (no result: PfHsp90 yeast 2)
CNC1(c2nnnn2-c2ccccc2C)CCOC(C)(C)C1 (stereo not drawn)	none
O=C(COC(=O)/C=C/c1ccc(F)cc1)Nc1nnc(-c2ccccc2)o1	none (no result: SKKanGAS inh, NALP1 yeast inh)
C#CCn1c2ccccc2c2nc3ccccc3nc21	none
CCCCNC(=S)Nc1ccc(Oc2ccccc2)cc1	none
CN(Cc1ccccc1)S(=O)(=O)c1cccs1	none
COC(=O)N/N=C/c1cccs1	none
CC1(C)CC(=O)C2=C(C1)OC1=C(C(=O)CC(C)(C)C1)C2c1ccc(O)c([N+](=O)[O-])c1	none
CCOC(=O)C1=Nc2ccccc2C1=[N+]=[N-]	SKKanGAS inh 103, NALP1 yeast inh 75, PfHsp90 yeast 2 122
Cc1nc2c(C)cccn2c(=O)c1NC(=O)c1ccc2c(c1)OCO2	SKKanGAS inh 50.2 (no result: NALP1 yeast inh)
Cc1[nH]n(-c2ncc(-c3ccccc3)s2)c(=O)c1C(c1ccc(Cl)cc1)C(C#N)C#N (stereo not drawn)	SKKanGAS inh 61
C/C(=N\NC(=O)Cc1ccccc1)c1ccc(Br)s1	none
CCOC(=O)c1ccc(NC(=O)c2nc[nH]c2C(=O)NCCCCCNC(=O)OC(C)(C)C)cc1	SKKanGAS inh 64 (no result: NALP1 yeast inh)
COc1ccc(C(C)=O)cc1COc1cc(C)c(Cl)c(C)c1	SKKanGAS inh 50
COc1ccc(/C=C(\C#N)C(=O)Nc2cccc3ncccc23)cc1OC	none (no result: NALP1 yeast inh)
COc1cccc(NC(=O)CN(C)C(=O)C2CC3C=CC2C3)c1 (stereo not drawn)	none (no result: SKKanGAS inh, NALP1 yeast inh)
Cc1cc(C(=O)N/N=C/c2cc([N+](=O)[O-])ccc2O)c2ccccc2n1	SKKanGAS inh 92
O=C(c1ccc([N+](=O)[O-])cc1)N(Cc1ccc(Br)cc1)N1C(=O)CCCC1=O	NALP1 yeast inh 34 (no result: PfHsp90 yeast 2)
COc1ccc(NC(=S)Nc2ccc3snnc3c2)cc1	PfHsp90 yeast 2 109
CC(=O)O[C@H]1[C@H](O)[C@H](Oc2c(O)c(C)c3c4c2[C@@H](C)CC[C@@H]4[C@@H](C)C[C@H]3C=C(C)C)O[C@@H](C)[C@H]1O	PfHsp90 yeast 2 118 (no result: SKKanGAS inh, NALP1 yeast inh)
O=c1cc(N2CCCCC2)c(-c2ccccc2)nn1Cc1ccc(F)cc1	none
